Data on ten compounds can be found in PubChem BioAssay (NCATS).

Records with an inconclusive call do not appear. Values without a mark were called inactive. The source made the active and inactive calls. Calls come from the whole dose curve; as a rule, active = well fitted curve in the direction sought with a large enough effect; inconclusive = small, poorly fitted or top-dose-only effect, or another doubt; inactive = no such curve, though single readings can be large; an effect the other way counts as inactive or inconclusive.

Test [1] in a line: qHTS to identify inhibitors of the type 1 interferon - major histocompatibility complex class I in skeletal muscle: primary screen against the NCATS Pharmaceutical Collection (AID 1347407).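 Note: luminescence of HiBiT knocked into endogenous HLA-B as interferon-induced MHC class I level.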 Note: potency is the fitted concentration of half-maximal effect. The settings on record: human skeletal muscle cells, IFN-b-induced MHC-I HiBiT luminescence, 24 h; series mostly up to 45.9 µM. The procedure, abridged:
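Compounds […] were added to CRISPR-engineered HLA-B-HiBiT C25cl48 human myoblasts with 4.0 ng/ml IFN-beta. After 24 hrs at 37 C, cells were lysed and HiBiT luminescence measured.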
(Quantitative high-throughput screening tests each substance at several concentrations.)

The target in test [2] is Protein phosphatase 1D (Homo sapiens) (UniProt O15297). Kind of test: RapidFire Mass Spectrometry qHTS Assay for Modulators of WT P53-Induced Phosphatase 1 (WIP1) (AID 1347424).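 Note: amount of dephosphorylated VEPPL-S-QETFS peptide product formed by WIP1; plate controls were DMSO wells for no effect and GSK830371 inhibitor control at 10 µM for full effect.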 The settings on record: WIP1 dephosphorylation of phosphopeptide, RapidFire MS; series mostly up to 63 µM. The procedure, abridged: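 RapidFire mass spectrometry measured dephosphorylated peptide after 5 min room-temperature reaction of 2 uM VEPPL-pS-QETFS with 10 nM WIP1 (50 mM Tris-HCl pH 7.5, 30 mM MgCl2, 0.1 mM EGTA, BSA), following 1 hr compound preincubation; 1 uM isotope-labelled product standard.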

Test [3] shares this target. Briefly: Rhodamine-PBP qHTS Assay for Modulators of WT P53-Induced Phosphatase 1 (WIP1) (AID 1347425). Note: % of control where 0% means no effect. The settings on record: recombinant WIP1, Rhodamine-PBP phosphate fluorescence, real-time; series mostly up to 57.5 µM. The procedure, abridged: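 Read-out: Rhodamine-PBP fluorescence (ex 525/em 598 nm) for released Pi, read each minute for 11 min after adding 10 uM VEPPL-pS-QETFS; signal taken as f1 minus pre-substrate f0. Enzyme 5 nM WIP1 with 1 hr room-temperature compound preincubation.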

Test [4] is described as follows: Primary qHTS for small molecule stabilizers of the endoplasmic reticulum resident proteome: Secreted ER Calcium Modulated Protein (SERCaMP) assay (AID 1508630). Note: % is set by controls: 0 for no effect and ±100 for the full control effect. The settings on record: SH-SY5Y GLuc-SERCaMP (Gaussia luciferase released on ER calcium loss) secretion, thapsigargin, luminescence; series mostly up to 38.4 µM. The procedure, abridged: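 The SH-SY5Y reporter protocol was run at 3 concentrations up to 38.3 uM (primary) or 11 concentrations (follow-up): 16 h compound, 100 nM thapsigargin for 4 h, then extracellular luciferase luminescence.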

Test [5] is described as follows: Primary qHTS for inhibitors of La Crosse Virus (LACV) - induced cell death in SH-SY5Y cells (AID 1508616).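 Note: top concentration of the series differs between compounds; 0% = infected DMSO wells and 100% = uninfected DMSO wells; higher means more rescue of cells from virus-induced death.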 The settings on record: SH-SY5Y LACV cytopathicity rescue, ATP luminescence, 6 d; series mostly up to 4.29 µM. The procedure, abridged: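 Rescue of virus-induced death was read as ATPLite luminescence after 6 days at 37C, scaled between DMSO wells with LACV and without virus. Cells were SH-SY5Y, 6000/well, infected at 0.01 MOI after compound addition.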

Test [6] deals with Calcium and integrin-binding protein 1 (Homo sapiens) (UniProt Q99828). Kind of test: Primary qHTS for Identification of Calcium Integrin Binding Protein 1 (CIB1) Competitor (AID 1508620).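 Note: GST tagged CIB1 binding a fluorescein labelled alphaIIb integrin peptide tracer; top concentration of the series differs between compounds; % is set by controls: 0 for no effect and ±100 for the full control effect.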 The settings on record: CIB1-GST / FITC-alphaIIb peptide fluorescence polarization; series mostly up to 114 µM. The procedure, abridged: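 CIB1-GST (1 uM final) and compound incubated 15 min at room temperature before adding FITC-alphaIIb peptide tracer (100 nM final). Competition for binding read by fluorescence polarization (ex 480, em 540) after another 15 min at room temperature.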

A short description of test [7]: Confirmatory qHTS for small molecule stabilizers of the endoplasmic reticulum resident proteome: Secreted ER Calcium Modulated Protein (SERCaMP) assay (AID 1508628). Note: potency is the fitted concentration of half-maximal effect; nearly all actives have a fitted effect of over 40% in size. The settings on record: SERCaMP secreted luciferase ER calcium/proteostasis reporter; series mostly up to 76.3 µM. The essentials: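 Reporter secretion upon ER calcium depletion (100 nM thapsigargin, 4 h, 37C) is measured as medium luminescence with coelenterazine, after 16 h compound pretreatment of SH-SY5Y-GLuc-SERCaMP cells; primary at three concentrations up to 38.3 uM, follow-up at 11 (up to 76.6 uM).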

The nature of test [8]: Cell Viability qHTS for small molecule stabilizers of the endoplasmic reticulum resident proteome (AID 1508629).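 Note: human SH-SY5Y neuroblastoma cells carrying the GLuc-SERCaMP reporter; compound exposure about 46 h in total before the viability read; % is set by controls: 0 for no effect and ±100 for the full control effect.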 The settings on record: cell viability counter-screen, 100 nM thapsigargin for final 4 h.

Sequence of Calcium and integrin-binding protein 1 (Homo sapiens) (Q99828 whole entry, looked up): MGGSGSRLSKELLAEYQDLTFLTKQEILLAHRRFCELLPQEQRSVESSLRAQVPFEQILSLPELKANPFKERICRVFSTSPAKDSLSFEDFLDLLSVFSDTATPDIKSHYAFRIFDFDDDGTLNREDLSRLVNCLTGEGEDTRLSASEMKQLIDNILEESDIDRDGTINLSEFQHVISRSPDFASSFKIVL
Sequence of Protein phosphatase 1D (Homo sapiens) (O15297 whole entry, looked up): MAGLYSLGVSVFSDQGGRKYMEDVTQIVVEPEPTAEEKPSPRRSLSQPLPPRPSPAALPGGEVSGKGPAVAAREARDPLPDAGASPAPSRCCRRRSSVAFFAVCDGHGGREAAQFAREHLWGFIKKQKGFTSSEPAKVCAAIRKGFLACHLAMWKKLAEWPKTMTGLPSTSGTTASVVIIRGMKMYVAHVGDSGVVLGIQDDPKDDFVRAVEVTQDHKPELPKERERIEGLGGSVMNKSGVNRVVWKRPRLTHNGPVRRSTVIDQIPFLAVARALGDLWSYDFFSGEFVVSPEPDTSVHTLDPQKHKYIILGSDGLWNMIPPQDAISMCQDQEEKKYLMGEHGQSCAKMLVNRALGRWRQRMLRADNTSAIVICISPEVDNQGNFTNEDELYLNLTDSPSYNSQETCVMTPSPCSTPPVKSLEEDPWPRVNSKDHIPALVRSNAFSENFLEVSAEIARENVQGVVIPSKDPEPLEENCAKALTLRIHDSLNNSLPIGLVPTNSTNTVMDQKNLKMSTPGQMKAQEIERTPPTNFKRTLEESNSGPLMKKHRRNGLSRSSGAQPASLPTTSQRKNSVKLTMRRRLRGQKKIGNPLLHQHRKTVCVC

As for `COc1cccc2c1C(=O)c1c(O)c3c(c(O)c1C2=O)C[C@@](O)(C(C)=O)C[C@@H]3O[C@H]1C[C@H](N)[C@H](O)[C@H](C)O1`, the Potency in test [1] is 3.33 µM (active). Also, the Potency result in test [2] and in test [4] was “inactive” each time. In addition, the outcome in test [3] was inactive.
Consider `Cc1cc(=O)n(-c2ccccc2)n1C`, for which the Potency entry in test [1], in test [2], in test [5], in test [6] and in test [4] was “inactive” throughout.
With `CCCCCCCCCCCCCCCCOP(=O)([O-])OCC[N+](C)(C)C`, the Potency result in test [1], in test [2], in test [5], in test [6] and in test [4] was “inactive” each time.
`CN1CCCC(CC2c3ccccc3Sc3ccccc32)C1` (stereo not drawn): the Potency result in test [1], in test [2], in test [5] and in test [6] was “inactive” throughout. The Potency in test [7] is 22.4 µM (active). Also, the max response in test [8] is -16.7%.
Regarding `OC[C@@H](O)[C@@H](O[C@@H]1O[C@H](CO)[C@H](O)[C@H](O)[C@H]1O)[C@H](O)[C@@H](O)CO`, the Potency result in test [1], in test [2], in test [5], in test [6] and in test [4] was “inactive” in each case.
As for `CN=C(NC#N)Nc1ccc(C2=NNC(=O)CC2C)cc1` (stereo not drawn), the Potency result in test [1], in test [2], in test [5], in test [6] and in test [4] was “inactive” each time.
On to `OCc1ccccc1O`, for which the Potency result in test [1], in test [5] and in test [6] was “inactive” throughout. Further, the result in test [3] was inactive.
With `Nc1ccc(C(=O)O)cc1`, the Potency entry in test [1], in test [2], in test [5], in test [6] and in test [4] was “inactive” in each case.
Turning to `NC[C@H]1O[C@H](O[C@H]2[C@H](O)[C@@H](O[C@H]3O[C@H](CO)[C@@H](O)[C@H](N)[C@H]3O)[C@H](N)C[C@@H]2N)[C@H](N)[C@@H](O)[C@@H]1O`, the Potency result in test [1], in test [5] and in test [6] was “inactive” each time. For the same compound, the outcome in test [3] was inactive.
As for `Cc1c(N(C)CS(=O)(=O)O)c(=O)n(-c2ccccc2)n1C`, the Potency entry in test [1], in test [2], in test [5], in test [6] and in test [4] was “inactive” throughout.
